From PubChem BioAssay (NCATS)
Results filed as inconclusive are left out. Where a call stands in place of a potency, no number is given. Active and inactive are the calls of the source. Calls follow the shape of the dose curve; as a rule, active = well fitted curve in the direction sought with a large enough effect; inconclusive = small, poorly fitted or top-dose-only effect, or another doubt; inactive = no such curve, though single readings can be large; an effect the other way counts as inactive or inconclusive.

Legend:
[1] = biological target: M-phase phosphoprotein 8 (Homo sapiens) (UniProt Q99549); assay: qHTS Validation Assay for Inhibitors for MPP8 Chromodomain Interactions with Methylated Histone Tails (AID 488949); also: nearly all actives have a fitted effect of over 55% in size; also: potency is read from the fitted curve at half-maximal effect
M-phase phosphoprotein 8 (Homo sapiens), sequence (Q99549 whole entry, looked up): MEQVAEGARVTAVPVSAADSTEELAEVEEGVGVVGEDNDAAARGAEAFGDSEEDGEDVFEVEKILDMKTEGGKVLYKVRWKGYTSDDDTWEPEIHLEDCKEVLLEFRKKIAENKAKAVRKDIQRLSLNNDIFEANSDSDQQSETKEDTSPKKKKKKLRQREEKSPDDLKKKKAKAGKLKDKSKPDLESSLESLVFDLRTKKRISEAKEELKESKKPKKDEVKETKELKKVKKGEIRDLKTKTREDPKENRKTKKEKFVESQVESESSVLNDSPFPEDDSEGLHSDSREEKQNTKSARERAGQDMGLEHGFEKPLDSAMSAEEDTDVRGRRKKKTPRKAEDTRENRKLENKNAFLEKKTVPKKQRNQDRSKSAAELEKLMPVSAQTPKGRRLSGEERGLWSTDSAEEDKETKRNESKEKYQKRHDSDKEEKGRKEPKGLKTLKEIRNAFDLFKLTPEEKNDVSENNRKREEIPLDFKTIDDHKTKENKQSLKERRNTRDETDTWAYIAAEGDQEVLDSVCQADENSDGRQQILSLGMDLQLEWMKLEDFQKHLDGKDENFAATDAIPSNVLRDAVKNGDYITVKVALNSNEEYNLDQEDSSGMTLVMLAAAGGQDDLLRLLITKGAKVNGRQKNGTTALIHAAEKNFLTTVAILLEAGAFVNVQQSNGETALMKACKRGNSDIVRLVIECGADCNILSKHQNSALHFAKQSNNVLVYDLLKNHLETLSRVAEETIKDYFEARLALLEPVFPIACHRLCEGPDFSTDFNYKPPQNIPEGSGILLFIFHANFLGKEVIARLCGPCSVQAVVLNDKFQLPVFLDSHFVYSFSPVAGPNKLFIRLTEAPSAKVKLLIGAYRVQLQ
Summary of the method: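 MPP8 (50 nM) was preincubated with biotinylated H3(1-18)K9me3 peptide (50 nM) in PBS pH 7.4, 0.01% Tween-20 for 30 min at room temperature, then with compounds for 30 min; binding was detected by AlphaScreen.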

[2] = biological target: Chromobox protein homolog 1 (Homo sapiens) (UniProt P83916); assay: qHTS Validation Assay for Inhibitors of HP1-beta Chromodomain Interactions with Methylated Histone Tails (AID 488953); also: nearly all actives have a fitted effect of over 50% in size; also: potency is read from the fitted curve at half-maximal effect
Chromobox protein homolog 1 (Homo sapiens), sequence (P83916 whole entry, looked up): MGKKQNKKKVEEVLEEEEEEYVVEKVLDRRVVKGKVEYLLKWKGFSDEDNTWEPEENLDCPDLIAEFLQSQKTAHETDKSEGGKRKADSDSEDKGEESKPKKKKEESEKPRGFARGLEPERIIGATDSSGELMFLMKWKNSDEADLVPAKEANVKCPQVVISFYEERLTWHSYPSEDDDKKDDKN
Summary of the method: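 HP1-beta (50 nM) preformed 30 min with biotinylated H3(1-18)K9me3 peptide (50 nM) in PBS pH 7.4, 0.01% Tween-20. Compounds added for 30 min at room temperature. Complex disruption read by AlphaScreen with streptavidin donor/nickel chelate acceptor beads (10 ug/mL each).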

[3] = biological target: Methanococcus maripaludis chaperonin (MmCpn) (UniProt Q6LX38); assay: High-Throughput Screening for Modulators of Cytosolic Chaperonin Activity: MmCpn Primary Screen (AID 488978);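 also: 50 nM MmCpn enzyme hydrolysing 30 µM ATP at 37 °C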
Methanococcus maripaludis chaperonin (MmCpn), sequence (Q6LX38 1-543): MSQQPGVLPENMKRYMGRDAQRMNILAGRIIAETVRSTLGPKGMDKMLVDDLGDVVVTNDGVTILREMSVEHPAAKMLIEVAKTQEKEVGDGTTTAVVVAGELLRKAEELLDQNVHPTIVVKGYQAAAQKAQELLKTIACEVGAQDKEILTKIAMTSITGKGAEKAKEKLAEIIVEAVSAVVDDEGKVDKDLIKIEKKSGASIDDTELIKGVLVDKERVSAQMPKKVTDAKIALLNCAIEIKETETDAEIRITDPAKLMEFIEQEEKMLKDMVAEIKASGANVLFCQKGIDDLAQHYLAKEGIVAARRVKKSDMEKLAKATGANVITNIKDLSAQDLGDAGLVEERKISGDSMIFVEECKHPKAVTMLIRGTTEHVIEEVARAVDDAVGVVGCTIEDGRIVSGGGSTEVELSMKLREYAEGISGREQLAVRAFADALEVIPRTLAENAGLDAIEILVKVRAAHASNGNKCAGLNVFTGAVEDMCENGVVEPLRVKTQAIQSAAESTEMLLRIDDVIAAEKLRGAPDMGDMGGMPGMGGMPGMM
Summary of the method: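 MmCpn (50 nM final) was preincubated with compound 5 min at RT, then 30 uM ATP (final) was added and the reaction ran 10 min at 37C. ADP produced was detected by Transcreener HTRF (ex 320 nm; em 590/665 nm).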

[4] = biological target: Transient receptor potential cation channel subfamily V member 1 (Homo sapiens) (UniProt Q8NER1); assay: HTS Assay for Compounds that Act as Enhancers of the Vanilloid Receptor 1 (AID 488979)
Transient receptor potential cation channel subfamily V member 1 (Homo sapiens), sequence (Q8NER1 whole entry, looked up): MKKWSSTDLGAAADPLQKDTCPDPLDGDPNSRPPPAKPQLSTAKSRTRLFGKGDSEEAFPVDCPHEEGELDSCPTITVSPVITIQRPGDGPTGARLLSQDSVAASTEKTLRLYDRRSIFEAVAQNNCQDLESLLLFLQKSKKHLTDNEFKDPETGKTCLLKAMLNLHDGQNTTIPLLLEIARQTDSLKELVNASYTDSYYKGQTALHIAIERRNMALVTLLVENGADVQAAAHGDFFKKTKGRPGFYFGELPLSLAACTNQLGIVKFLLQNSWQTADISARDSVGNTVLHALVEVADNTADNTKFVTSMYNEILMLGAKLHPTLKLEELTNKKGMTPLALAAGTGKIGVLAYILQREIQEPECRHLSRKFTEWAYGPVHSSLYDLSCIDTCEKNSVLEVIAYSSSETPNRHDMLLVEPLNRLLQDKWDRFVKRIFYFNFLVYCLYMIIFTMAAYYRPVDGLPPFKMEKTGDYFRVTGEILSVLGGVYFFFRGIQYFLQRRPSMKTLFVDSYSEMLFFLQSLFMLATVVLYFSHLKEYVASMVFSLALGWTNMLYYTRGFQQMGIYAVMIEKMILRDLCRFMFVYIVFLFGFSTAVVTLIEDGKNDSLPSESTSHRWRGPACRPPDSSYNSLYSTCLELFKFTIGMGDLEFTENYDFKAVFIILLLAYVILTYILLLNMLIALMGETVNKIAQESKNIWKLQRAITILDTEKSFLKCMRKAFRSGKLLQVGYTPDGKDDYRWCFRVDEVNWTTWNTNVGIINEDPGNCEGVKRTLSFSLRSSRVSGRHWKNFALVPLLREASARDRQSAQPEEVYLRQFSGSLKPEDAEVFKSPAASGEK
Summary of the method: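 TRPV1-expressing cells loaded with Fluo-8 calcium dye; compounds added and calcium influx read kinetically for 3 min (agonist phase), then capsaicin at EC20 added and read 2 min more for enhancement. Fluorescence ex 480/em 520 nm.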

[5] = biological target: Thyrotropin receptor (Homo sapiens) (UniProt P16473); assay: qHTS Assay for Antagonists of the Thyroid Stimulating Hormone Receptor (AID 488980); also: series mostly up to about 58 µM
Thyrotropin receptor (Homo sapiens), sequence (P16473 whole entry, looked up): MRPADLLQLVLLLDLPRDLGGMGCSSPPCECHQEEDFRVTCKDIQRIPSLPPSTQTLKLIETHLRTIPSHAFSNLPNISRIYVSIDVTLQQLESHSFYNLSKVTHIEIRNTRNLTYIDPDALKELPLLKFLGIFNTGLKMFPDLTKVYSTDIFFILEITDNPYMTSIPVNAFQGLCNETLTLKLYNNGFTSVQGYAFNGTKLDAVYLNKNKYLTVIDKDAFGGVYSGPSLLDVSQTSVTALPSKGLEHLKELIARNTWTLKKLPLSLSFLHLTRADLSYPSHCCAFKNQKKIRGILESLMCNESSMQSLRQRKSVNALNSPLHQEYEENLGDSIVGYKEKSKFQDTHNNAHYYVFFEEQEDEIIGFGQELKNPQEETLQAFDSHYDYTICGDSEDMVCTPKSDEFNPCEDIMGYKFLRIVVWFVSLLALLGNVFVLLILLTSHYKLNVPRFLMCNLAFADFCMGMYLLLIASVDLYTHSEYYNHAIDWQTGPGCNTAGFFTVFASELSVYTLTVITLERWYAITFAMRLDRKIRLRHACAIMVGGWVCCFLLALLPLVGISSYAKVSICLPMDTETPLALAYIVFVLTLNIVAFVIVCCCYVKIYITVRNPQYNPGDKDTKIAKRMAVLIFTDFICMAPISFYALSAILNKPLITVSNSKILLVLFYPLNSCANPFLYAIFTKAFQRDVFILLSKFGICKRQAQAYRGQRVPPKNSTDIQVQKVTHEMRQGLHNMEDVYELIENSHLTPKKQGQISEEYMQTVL
Summary of the method: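 HEK293 cells transfected with human TSHR, suspended in HEPES-buffered HBSS with 70 uM RO 20-1724, were treated with compounds plus TSH at EC80 (4 nM final). cAMP was measured by competitive HTRF (cryptate anti-cAMP antibody, cAMP-d2 acceptor).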

[6] = biological target: D(1A) dopamine receptor (Homo sapiens) (UniProt P21728); assay: HTS Assay for Allosteric Agonists of the Human D1 Dopamine Receptor: Primary Screen for Agonists (AID 488981); also: potency is read from the fitted curve at half-maximal effect
D(1A) dopamine receptor (Homo sapiens), sequence (P21728 whole entry, looked up): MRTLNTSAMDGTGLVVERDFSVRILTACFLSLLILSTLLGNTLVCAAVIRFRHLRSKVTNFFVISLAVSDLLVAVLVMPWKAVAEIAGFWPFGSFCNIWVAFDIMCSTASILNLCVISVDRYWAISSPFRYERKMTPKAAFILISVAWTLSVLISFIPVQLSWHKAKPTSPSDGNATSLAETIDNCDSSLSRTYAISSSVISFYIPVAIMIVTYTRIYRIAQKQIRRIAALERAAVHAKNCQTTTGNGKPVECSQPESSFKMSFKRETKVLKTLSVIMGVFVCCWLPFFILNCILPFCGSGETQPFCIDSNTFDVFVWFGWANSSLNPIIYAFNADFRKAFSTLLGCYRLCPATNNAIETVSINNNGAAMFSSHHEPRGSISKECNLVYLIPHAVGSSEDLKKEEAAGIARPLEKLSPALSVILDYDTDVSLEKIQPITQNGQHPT
Summary of the method: (§1)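 Tetracycline-induced HEK293 T-REx cells force-coupled to calcium signalling were incubated overnight at 30 C and dye-loaded at room temperature. Calcium flux over 180 s after compound addition flagged agonists; a further 180 s read after EC20 dopamine flagged potentiators.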

[7] = biological target: D(1A) dopamine receptor (Homo sapiens) (UniProt P21728); assay: HTS Assay for Allosteric Agonists of the Human D1 Dopamine Receptor: Primary Screen for Potentiators (AID 488982); also: potency is read from the fitted curve at half-maximal effect
Summary of the method: as §1

[8] = biological target: D(1A) dopamine receptor (Homo sapiens) (UniProt P21728); assay: HTS Assay for Allosteric Agonists of the Human D1 Dopamine Receptor: Primary Screen for Antagonists (AID 488983);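 also: calcium flux response to an EC80 dopamine challenge measured with no-wash dye; nearly all actives have a fitted effect of over 65% in size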; also: potency is read from the fitted curve at half-maximal effect
Summary of the method: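 Tetracycline-induced HEK293 T-REx D1 line, force-coupled to calcium flux, read with no-wash calcium dye. Compound added after 10 s baseline, read 180 s for agonism, then EC80 dopamine added and read a further 180 s.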

[9] = biological target: ATP-dependent 6-phosphofructokinase (Trypanosoma brucei brucei) (UniProt O15648); assay: qHTS Assay to Find Inhibitors of T. brucei phosphofructokinase: hit validation (AID 492961);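 also: luminescence reports ADP formed as PFK phosphorylates fructose-6-phosphate with ATP; series mostly up to about 51 µM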
ATP-dependent 6-phosphofructokinase (Trypanosoma brucei brucei), sequence (O15648 whole entry, looked up): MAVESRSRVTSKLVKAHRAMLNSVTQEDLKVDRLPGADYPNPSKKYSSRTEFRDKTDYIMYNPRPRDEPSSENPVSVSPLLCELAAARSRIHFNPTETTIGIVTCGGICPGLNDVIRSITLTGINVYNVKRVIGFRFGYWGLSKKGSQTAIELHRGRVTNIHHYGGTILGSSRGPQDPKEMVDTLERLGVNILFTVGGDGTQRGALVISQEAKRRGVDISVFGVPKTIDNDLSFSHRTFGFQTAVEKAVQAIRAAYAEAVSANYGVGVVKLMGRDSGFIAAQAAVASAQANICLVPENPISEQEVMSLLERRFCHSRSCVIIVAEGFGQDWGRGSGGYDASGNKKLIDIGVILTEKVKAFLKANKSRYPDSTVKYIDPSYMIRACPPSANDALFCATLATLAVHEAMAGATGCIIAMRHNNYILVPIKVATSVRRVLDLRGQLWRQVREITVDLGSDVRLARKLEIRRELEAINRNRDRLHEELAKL
Summary of the method: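 PFK 1.25 nM, F6P 0.5 mM, ATP 0.1 mM, MgCl2 5 mM, 0.1 M TEA pH 8.0, Tween20 0.01%, BSA 0.1%; 45 min RT. ADP-Glo two-step detection, luminescence. qHTS titration; curve fitting with curve-class categorization.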

| Structure (SMILES) | Potency [1] | Potency [2] | outcome [3] | outcome [4] | outcome [5] | Potency [6] | Potency [7] | Potency [8] | outcome [9] |
| --- | --- | --- | --- | --- | --- | --- | --- | --- | --- |
| Cc1ccccc1C(OCCN(C)C)c1ccccc1 (centres undefined) | inactive | inactive | inactive | inactive | inactive | inactive | inactive | inactive | inactive |
| Cc1oncc1C(=O)Nc1ccc(C(F)(F)F)cc1 | inactive | inactive | inactive | inactive | inactive | inactive | inactive | inactive | inactive |
| Nc1nc2ccc(OC(F)(F)F)cc2s1 | inactive | inactive | inactive | inactive | inactive | inactive | inactive | inactive | – |
| Nc1ccc(S(=O)(=O)Nc2ccnn2-c2ccccc2)cc1 | inactive | inactive | inactive | inactive | inactive | inactive | inactive | inactive | inactive |
| CCCCNc1cc(C(=O)O)cc(S(N)(=O)=O)c1Oc1ccccc1 | inactive | inactive | inactive | inactive | inactive | inactive | inactive | inactive | inactive |
| Cc1cn[nH]c1 | inactive | inactive | inactive | inactive | inactive | inactive | inactive | inactive | inactive |
| CCC(C)N(C)C(=O)c1cc2ccccc2c(-c2ccccc2Cl)n1 (centres undefined) | inactive | inactive | inactive | inactive | inactive | inactive | inactive | inactive | – |
| Oc1ccc(C2CNCCc3c2cc(O)c(O)c3Cl)cc1 (centres undefined) | inactive | 6.7 nM (active) | inactive | inactive | inactive | – | inactive | – | – |
| NCCCC(N)(C(=O)O)C(F)F (centres undefined) | inactive | – | inactive | inactive | inactive | inactive | inactive | inactive | inactive |
| N[C@@H]1CONC1=O | inactive | – | inactive | inactive | inactive | inactive | inactive | inactive | inactive |
| Cc1c(C)c2c(c(C)c1O)CCC(C)(COc1ccc(CC3SC(=O)NC3=O)cc1)O2 (centres undefined) | – | – | – | – | – | – | – | – | inactive |
| Nc1ncnc2nc(-c3ccc(N4CCOCC4)nc3)cc(-c3cccc(Br)c3)c12 | inactive | – | inactive | – | – | inactive | inactive | inactive | – |
| C1COC(NC(C2CC2)C2CC2)=N1 | inactive | – | inactive | inactive | inactive | inactive | inactive | inactive | – |
| CN1CCN(CCCN2c3ccccc3Sc3ccc(C(F)(F)F)cc32)CC1 | 20000 nM (active) | 31600 nM (active) | inactive | – | inactive | inactive | – | – | inactive |
| C#Cc1cccc(Nc2ncnc3cc(OCCOC)c(OCCOC)cc23)c1 | – | – | – | – | – | – | – | – | inactive |
| Cc1ccc(N(CC2=NCCN2)c2cccc(O)c2)cc1 | inactive | – | inactive | inactive | inactive | inactive | inactive | – | – |
| NC(=O)c1cnccn1 | inactive | inactive | inactive | inactive | – | inactive | inactive | inactive | – |

| Structure (SMILES) | Potency [1] | Potency [2] | outcome [3] | outcome [4] | outcome [5] | Potency [6] | Potency [7] | Potency [8] | outcome [9] |
| --- | --- | --- | --- | --- | --- | --- | --- | --- | --- |
| CCOC(=O)C1=C[C@]2(CC)CCCN3CCc4c(n1c1ccccc41)[C@@H]32 | inactive | – | inactive | inactive | inactive | inactive | 3260 nM (active) | – | – |
| CCOC(=O)N1CCC(=C2c3ccc(Cl)cc3CCc3cccnc32)CC1 | inactive | – | inactive | inactive | – | inactive | inactive | inactive | – |
| OC(CN1CCC(Cc2ccc(F)cc2)CC1)c1ccc(Cl)cc1 (centres undefined) | inactive | inactive | inactive | inactive | – | – | inactive | – | inactive |
| NC[C@H](O)c1ccc(O)c(O)c1 | inactive | inactive | inactive | inactive | – | 2240 nM (active) | inactive | 2000 nM (active) | – |
| CCN(CC)CCCC(C)Nc1ccnc2cc(Cl)ccc12 (centres undefined) | inactive | inactive | inactive | inactive | – | inactive | inactive | inactive | – |
| N#Cc1ccc(C(c2ccc(C#N)cc2)n2cncn2)cc1 | – | – | – | – | – | – | – | – | inactive |
| CC(C[N+](C)(C)C)OC(N)=O (centres undefined) | inactive | inactive | inactive | inactive | – | inactive | inactive | inactive | inactive |
| Cc1cccc(-c2[nH]c(C(C)(C)C)nc2-c2ccc3nccnc3c2)n1 | inactive | inactive | inactive | – | – | inactive | inactive | inactive | – |
| Cc1cc2c(C(C)C)c(O)c(O)c(C=O)c2c(O)c1-c1c(C)cc2c(C(C)C)c(O)c(O)c(C=O)c2c1O | – | – | inactive | – | – | – | inactive | – | – |
| CCCc1nc2c(C)cc(-c3nc4ccccc4n3C)cc2n1Cc1ccc(-c2ccccc2C(=O)O)cc1 | – | – | – | – | – | – | – | – | inactive |
| C[C@]12CCC(=O)C=C1CC[C@@H]1[C@@H]2[C@@H](O)C[C@@]2(C)[C@H]1CC[C@]2(O)C(=O)CO | inactive | inactive | inactive | – | – | inactive | inactive | inactive | – |
| CC(c1cc2ccccc2s1)N(O)C(N)=O (centres undefined) | – | – | – | – | – | – | – | – | inactive |
| Nc1nc2c(ncn2COCCO)c(=O)[nH]1 | inactive | inactive | inactive | – | inactive | inactive | inactive | inactive | inactive |
| CCCc1nn(C)c2c(=O)[nH]c(-c3cc(S(=O)(=O)N4CCN(C)CC4)ccc3OCC)nc12 | – | – | – | – | – | – | – | – | inactive |
| CCc1ccc(CCOc2ccc(CC3SC(=O)NC3=O)cc2)nc1 (centres undefined) | – | – | – | – | – | – | – | – | inactive |
| OC(CCN1CCCCC1)(c1ccccc1)C1CC2C=CC1C2 (centres undefined) | inactive | inactive | inactive | – | – | inactive | inactive | inactive | – |
